Compound activity as filed in PubChem.
pPAFAH FP inh – pPAFAH enzyme inhibitors, primary screen, biochemical, fluorescence polarization, human. Platelet-activating factor acetylhydrolase (Homo sapiens), Q13093. recombinant pPAFAH, FP-rhodamine probe fluorescence polarization. inhibition, % at 3.39 µM. actives 1.5% (n = 330,000);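 active = inhibition above the mean inhibition across the screen plus 3 SD, cut at about 25% in these data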;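 also: inhibitors block binding of the rhodamine activity-based probe so polarization drops; 0% = enzyme with DMSO and 100% = wells lacking pPAFAH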
PAFAH1B3 inh – PAFAH1B3 enzyme inhibitors, primary screen, biochemical, fluorescence polarization, human; recombinant PAFAH1B3, FP-rhodamine probe; actives 0.28% (n = 340,000); inhibition, % at 3.39 µM; Platelet-activating factor acetylhydrolase IB subunit alpha1 (Homo sapiens), Q15102; AID 492972, 2010;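 active = inhibition above the screen-wide average of all tested compounds plus 3 SD, cut at about 25% in these data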;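 also: 0% = enzyme with DMSO only and 100% = wells lacking PAFAH1B3 protein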
PAFAH1B2 FP inh – PAFAH1B2 enzyme inhibitors, primary screen, biochemical, fluorescence polarization, human; recombinant PAFAH1B2, FP-rhodamine activity probe; actives 1.2% (n = 340,000); inhibition, % at 3.39 µM;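 active = inhibition above the mean of all tested compounds plus 3 SD, cut at about 24% in these data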;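 also: 0% = enzyme with DMSO and 100% = wells lacking PAFAH1B2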
Rin1 Abl inh – inhibitors of Rin1-Abl protein binding, primary screen, biochemical, TR-FRET; inhibition, % at 7.35 µM; Tyrosine-protein kinase ABL1 (Homo sapiens) + Ras and Rab interactor 1 (Homo sapiens), …; actives 0.4% (n = 360,000); AID 588664, 2011; in the data active = inhibition above about 5%, passing the limit was not always enough
PAFAH2 inh – PAFAH2 enzyme inhibitors, primary screen, biochemical, fluorescence polarization, human | recombinant PAFAH2, FP-rhodamine activity probe | inhibition, % at 3.39 µM | actives 0.99% (n = 340,000) | AID 492956, 2010;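 active = inhibition above the mean over all tested compounds plus 3 SD, cut at about 30% in these data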;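 also: inhibitors block probe labeling of enzyme so polarization drops; 0% = enzyme with DMSO and 100% = wells lacking PAFAH2 protein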
E coli Lon inh – inhibitors of E. coli Lon protease, primary screen, biochemical, fluorescence polarization; inhibition, % at 7.94 µM; actives 0.42% (n = 360,000); P0A9M0; purified E. coli Lon protease; in the data active = inhibition above about 13%, passing the limit was not always enough;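 also: 0% = enzyme with probe and DMSO and 100% = no enzyme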
Target sequence (P0A9M0 whole entry, looked up): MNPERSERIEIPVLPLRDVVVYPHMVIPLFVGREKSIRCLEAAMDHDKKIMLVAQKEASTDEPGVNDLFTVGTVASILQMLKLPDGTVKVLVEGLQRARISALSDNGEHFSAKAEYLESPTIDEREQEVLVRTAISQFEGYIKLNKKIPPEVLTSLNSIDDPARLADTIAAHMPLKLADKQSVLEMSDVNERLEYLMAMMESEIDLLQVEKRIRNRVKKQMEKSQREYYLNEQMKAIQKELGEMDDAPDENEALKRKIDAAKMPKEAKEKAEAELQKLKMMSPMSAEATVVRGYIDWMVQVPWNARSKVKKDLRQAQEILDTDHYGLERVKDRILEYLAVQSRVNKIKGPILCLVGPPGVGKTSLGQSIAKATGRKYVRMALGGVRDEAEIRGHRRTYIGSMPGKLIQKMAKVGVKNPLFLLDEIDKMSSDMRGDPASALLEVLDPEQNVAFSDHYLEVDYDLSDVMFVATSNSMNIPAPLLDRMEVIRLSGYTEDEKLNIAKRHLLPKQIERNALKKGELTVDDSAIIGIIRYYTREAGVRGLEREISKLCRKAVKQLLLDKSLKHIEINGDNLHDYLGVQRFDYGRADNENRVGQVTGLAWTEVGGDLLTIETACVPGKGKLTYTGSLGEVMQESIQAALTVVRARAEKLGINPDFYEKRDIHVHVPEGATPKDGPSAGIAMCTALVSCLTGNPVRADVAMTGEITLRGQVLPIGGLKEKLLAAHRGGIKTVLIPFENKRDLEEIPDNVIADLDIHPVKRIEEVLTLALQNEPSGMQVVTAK
Rin1 Abl conf – Rin1-Abl binding inhibitor retest, confirmation, biochemical, TR-FRET; purified proteins; inhibition, % at 7.35 µM; actives 49% (n = 1,300); shares compounds with Rin1 Abl inh; AID 602124, 2011
GFP quench – GFP fluorescence inhibitors and quenchers, artefact control for Rin1-Abl interaction inhibitor project, biochemical. shares compounds with Rin1 Abl inh. inhibitors/quenchers counterscreen. inhibition, % at 6.75 µM. actives 8.5% (n = 1,300). AID 602125, 2011;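 also: ABL1-eGFP fusion protein alone without its partner RIN1-SBP; 0% = protein with vehicle and 100% = wells lacking protein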
GFP quench dose – GFP fluorescence inhibitors and quenchers, dose response, artefact control for Rin1-Abl interaction inhibitor project, biochemical; IC50, µM; AID 602182, 2012; shares compounds with Rin1 Abl inh; GFP fluorescence interference/quenching counterscreen; 230 tested, under 10 active; call rule not given here;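 also: ABL1-eGFP fusion protein alone without its RIN1 binding partner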
Active calls of the source: *; · = no result shown. Most compounds without a hit are left out; they make up all but 3.1% or so of the library. Rule as the data show it, unless noted: active = inhibition above about 6.5%; inactive = the rest.

SMILES	pPAFAH FP inh	PAFAH1B3 inh	PAFAH1B2 FP inh	Rin1 Abl inh	PAFAH2 inh	E coli Lon inh	Rin1 Abl conf	GFP quench	others
COc1ccc(CC(=O)Oc2ccc(C)cc2Br)cc1OC	5	-3	-7	41*	9	-4	51*	-2	GFP quench dose=>68
Cn1c(=O)c2c(nc(NCc3ccco3)n2Cc2ccccc2Cl)n(C)c1=O	-1	7	-2	7.1*	2	-3	6.7*	0
O=C(COC(=O)c1ccc[nH]c1=O)NC1CCCC1	2	0	1	0	-2	0	·	·
CCOc1ccc(CCNC(=O)CN2C(=O)CCSc3ccccc32)cc1	3	8	-1	11*	3	8	1	0
O=[N+]([O-])c1cccc(S(=O)(=O)NCCOc2cccc3cccnc23)c1	3	5	2	10*	6	-4	-3	0
O=C(Nc1ccc(C(=O)OC[C@@H]2CCCN3CCCC[C@H]23)cc1)c1cccc(Br)c1	-5	0	-3	8.5*	-7	16	10*	-1
COc1cc2nc(Nc3ccc(F)cc3)nc(N)c2cc1OC	3	7	5	14*	-7	-5	16*	0
CC(=O)N/N=C/c1c(C)[nH]n(-c2ccccc2)c1=O	-3	6	10	1	1	3	·	·
CC(C)n1c(=O)c2ccccc2n1Cc1cn(Cc2cccs2)nn1	·	·	·	5	·	-2	·	·
N#CN=CN1CC=C(c2ccc(Cl)cc2)CC1	·	·	·	0	·	0	·	·
O=C(CCNC(=O)c1ccccc1Cl)Nc1ccc(S(=O)(=O)N2CCOCC2)cc1	·	·	·	3	·	0	·	·
CCCNC(=O)C(Cc1ccc(Cl)cc1)NC(=O)c1ccc(-c2ccccc2)cc1 (configuration not stated)	0	5	-2	-1	-7	2	·	·
CCCCCCCOC(=O)C1=C(C)Nc2ncnn2C1c1cccs1 (configuration not stated)	1	5	-2	7.5*	2	-1	-1	-1
COc1ccc(OC)c(CN2CCN(S(=O)(=O)c3ccc(NC(C)=O)cc3)CC2)c1	1	-3	9	10*	0	-1	1	0
COc1cc2c(C(=O)N3CCN(c4cccc(Cl)c4)CC3)cn(C)c(=O)c2cc1OC	-1	3	-2	17*	-4	-4	32*	-3	GFP quench dose=>68
O=C(C1=COCCO1)N(Cc1nnc(-c2ccccc2Cl)o1)C1CC1	3	5	3	8.2*	4	-35	-1	1
CC(C)N(C)c1ncnc2c1ncn2[C@H]1CN(Cc2ccc(Cl)cc2)C[C@@H](CO)O1	·	·	·	6.2*	·	-17	6.3*	-1
COc1cc(C(=O)Nc2ccc(O)cc2C(=O)O)ccc1OC(C)=O	1	0	6	71*	0	7	72*	0	GFP quench dose=>68
OC[C@@H]1CN(Cc2ccc(-c3ccccc3)cc2)C[C@H](n2cnc3c(NC4CCC4)ncnc32)O1	·	·	·	18*	·	-2	24*	-1	GFP quench dose=>68
CCOC(=O)C1CCN(C(=O)c2cccc(NC3=NC4CS(=O)(=O)CC4S3)c2)CC1 (configuration not stated)	-3	6	0	18*	0	-4	15*	-1
Cc1cc(C)cc(NC(=O)N2CCNC(=O)C2CC(=O)Nc2cc(Cl)ccc2Cl)c1 (configuration not stated)	-5	-3	4	10*	2	-4	8.0*	1
CN=c1scc(-c2ccccc2F)n1/N=C/c1ccc(O)c(O)c1O	·	7	-5	6.3*	3	13	8.8*	6.7*
CCOc1ccc2c(ccc(/C=C/c3cc(C)c4cccnc4c3O)[n+]2C)c1	·	-3	-8	40*	-10	-16	56*	59*
O=C(Cc1ccc(Br)cc1)OCC(=O)N1CCCCCC1	9	10	24	3	11	-5	·	·
COc1ccc(-c2c(C)nn3c(C)cc(C)nc23)cc1	4	10	1	-3	2	-2	·	·
SMILES	pPAFAH FP inh	PAFAH1B3 inh	PAFAH1B2 FP inh	Rin1 Abl inh	PAFAH2 inh	E coli Lon inh	Rin1 Abl conf	GFP quench	others
O=C(O/N=C1/CCCc2occc21)c1ccc(F)cc1	10	5	6	-1	15	-8	·	·
CCOc1cc(C(=O)NCCCNC(=O)c2cc(OCC)c(OCC)c(OCC)c2)cc(OCC)c1OCC	-1	3	2	2	0	1	·	·
Cc1ccc(F)c(S(=O)(=O)NC(=O)C2(C)CCN2C(=O)c2sccc2C)c1 (configuration not stated)	·	·	·	-1	·	-8	·	·
C#CCOCCOCCOCCNc1nc(N2CCOCC2)nc(N2CCN(C(=O)[C@H](Cc3ccc(O)cc3)n3cc([C@@H](N)CC(C)C)nn3)CC2)n1	2	-3	-6	14*	-2	3	15*	0
CC(=O)Nc1ccc(NC(=O)CCC(=O)OCC(=O)c2ccc(F)cc2)cc1	0	12	2	0	-2	-2	·	·
O=C(Cc1cccc2ccccc12)Nc1ccc(O)cc1C(=O)O	5	5	8	-1	25	1	·	·
CCOCc1nnc(NC(=O)c2c(OC)cccc2OC)s1	3	6	2	22*	-1	-12	24*	0	GFP quench dose=>67
CN(C)S(=O)(=O)c1ccc(C(=O)OCC(=O)NCc2ccco2)cc1	10	17	10	3	-2	0	·	·
CN(Cc1ccccc1)C(=O)c1ccc(NC(=O)Cc2cccc(NC(=O)C3CCN(C(=O)C4CCCCC4)CC3)c2)cc1	1	6	-5	3	0	-8	·	·
O=C(Cc1ccc(NC(=O)C2CCCN(C(=O)C3CCC3)C2)cc1)Nc1cccc(C(=O)N2CCCC2)c1 (configuration not stated)	·	12	3	0	3	7	·	·
